# Results reported in PMC5540273 (PLoS ONE, 2017).
# Columns and labels:
# Conditions in all cases: concentration: 1 μM, replicates: in singlicate; n = 1
# [1] = tested on: FGFR1
# [2] = tested on: FGFR2
# [3] = tested on: FGFR3
# [4] = tested on: FGFR4
# [5] = tested on: FGR
# [6] = tested on: FLT1
# [7] = tested on: FLT3-autoinhibited
# [8] = tested on: FLT3
# [9] = tested on: FLT4
# [10] = tested on: FRK
# [11] = tested on: FYN
# [12] = tested on: GAK
# [13] = tested on: T1, GCN2(Kin.Dom.2,S808G)
# T1 construct: gene EIF2AK4
# [14] = tested on: GRK1
# [15] = tested on: T2, GRK2
# T2 construct: gene ADRBK1
# [16] = tested on: T3, GRK3
# T3 construct: gene ADRBK2
# [17] = tested on: GRK4
# [18] = tested on: GRK7
# [19] = tested on: GSK3A
# [20] = tested on: GSK3B
# 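Note: KINOMEscan kinase panel screen.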
SMILES,%Inh [1] [%],%Inh [2] [%],%Inh [3] [%],%Inh [4] [%],%Inh [5] [%],%Inh [6] [%],%Inh [7] [%],%Inh [8] [%],%Inh [9] [%],%Inh [10] [%],%Inh [11] [%],%Inh [12] [%],%Inh [13] [%],%Inh [14] [%],%Inh [15] [%],%Inh [16] [%],%Inh [17] [%],%Inh [18] [%],%Inh [19] [%],%Inh [20] [%]
c1ccc(-c2cnc3nccnn23)cc1 [AH20685],0,0,0,0,10,0,0,43,0,18,50,0,42,0,0,13,0,0,0,0
Cn1cc(-c2[nH]c3cc(NC(=O)[C@H](N)C4CCCCC4)cc4c3c2C=NNC4=O)cn1,97.9,89,86,97.3,87,81,96.3,100,99.5,0,89,99.8,99.3,11,96.9,100,97.1,40,0,2
COCCOCCOc1cc2ncc3c4ccc(C#N)cc4[nH]c3c2cc1OC,0,25,18,4,30,17,90.1,99.5,20,16,15,99.3,94.6,29,7,0,83,0,0,0
Cc1ccc(C(=O)N2CC[C@@H](O)C2)cc1-n1c(C)cc(OCc2ccc(F)cc2F)c(Br)c1=O,80,66,21,0,0,46,0,14,0,14,21,0,0,16,0,0,0,0,0,0
Cc1ccc(C)c(NC(=O)NC2CCN(c3ccnc(Nc4ccc(F)cc4)n3)C2)c1 (stereo not drawn) [GSK1379720],0,14,2,5,24,9,0,0,0,14,27,0,0,0,0,60,7,0,0,0
CC(=O)N1CCN(c2ccc(Nc3nccc(-c4sc(C(C)C)nc4-c4cccc(NS(=O)(=O)c5cccc(Cl)c5)c4)n3)cn2)CC1 [GSK1660437],20,0,7,0,78,81,9,33,82,70,73,90.9,100,0,12,0,30,0,12,10
Cc1ccc(S(=O)(=O)Nc2ccc(Nc3nccc(Nc4cccc5[nH]ncc45)n3)cc2)cc1 [GSK581271],0,15,7,0,56,19,0,28,5,73,41,44,0,0,0,42,0,0,24,10
Cc1occc1-c1ncc(OC[C@@H](N)Cc2c[nH]c3ccccc23)cc1-c1ccc2[nH]nc(C)c2c1.O=C(O)C(F)(F)F [GSK682037],6,0,1,0,77,11,0,0,3,57,86,82,0,3,0,0,62,43,64,55
Cc1ccc(C(=O)Nc2ccc(Nc3ccnc4cc(-c5nccs5)ccc34)cc2O)cc1.Cl [GW494702],0,35,13,0,73,14,0,14,0,67,25,10,0,17,0,41,17,0,0,7
